From PubChem BioAssay AID493065 (National Center for Advancing Translational Sciences (NCATS), 2011) come the findings set out here.

Some of the results follow. Records with an inconclusive call do not appear. A number with no mark means an inactive call. The call rests on the fitted dose curve; in most records, active means well fitted activation curve with a large enough effect; inconclusive means small, poorly fitted or top-dose-only effect; inactive means flat fitted curve, though single readings scatter.

The test in a line: Parental Cell Counter Screen Assay for Epigenetic Modulators: Hit Validation. As to conditions: mouse c127i parental cells, 30 h, active compounds read high, concentration not given here. The text has this:
NIH Molecular Libraries Screening Centers Network [MLSCN] NIH Chemical Genomics Center [NCGC] MLSCN Grant: 1 X01 MH079860-01 Assay Provider: Elisabeth D. Martinez, University of Texas SW Medical Center NCGC Assay Overview: This assay is a counter screen for the Locus Derepression (LDR) assay (PubChem AID 1865). The LDR assay detects the derepression of a GFP reporter that is stably integrated in a region of the genome of murine c127i mammary cells that is presumably silenced. Compounds that cause derepression of the locus to express GFP are identified by enumerating GFP positive cells using a laser-scanning microplate cytometer. […] Compounds active in the parental c127i cells are likely fluorescent.
NCGC Assay Protocol Summary: Three hundred cells in 5 uL per well were dispensed into black, clear-bottom 1536-well plates. Twenty-three nL compound was transferred to the assay plate and cells were incubated 30 hours at 37 C. Medium was removed, cells were washed two times with PBS, and fluorescent cells were enumerated as objects between the sizes of 20 to 120 um width and depth using a laser-scanning microplate imager (Acumen Explorer Ex3, TTP Labtech). For further details, see Johnson, RL, Huang, W, Jadhav, A, Austin, CP, Inglese, J, Martinez, ED (2008). A quantitative high-throughput screen identifies potential epigenetic modulators of gene expression. Anal Biochem 375: 237-48.
For orientation: Counterscreens check selectivity or assay interference.

`O=C1NC(=O)N(CCc2ccc(F)cc2)C(=O)/C1=C/C=C/c1ccccc1`: the fluorescent cell count was 3%.
